According to the supplement of paper PMC7411640:
Where a name gives a salt, the structure may show the parent alone.

System: MDA-MB-468
Assay: phospho-S6 immunofluorescence (DAPI-normalised), per-plate z-score; higher = higher phospho-S6 signal (less pathway suppression)
Conditions: 24 h
Method: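 GPCR-targeted compound library (MedChemExpress HY-L006) tested on MDA-MB-468 PTEN-null TNBC cells in 384-well plates at 0.1, 1 or 10 uM, combined with vehicle, GDC0941 450 nM or lapatinib 1 uM, for 24 h. Phospho-S6 (S240/244) immunofluorescence normalised to DAPI and expressed as a per-plate z-score; values are the mean of biological triplicates.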

Row | SMILES | phospho-S6 immunofluorescence (z-score) (co-treatment: GDC0941 450 nM) | phospho-S6 immunofluorescence (z-score) (co-treatment: lapatinib 1 uM) | phospho-S6 immunofluorescence (z-score) (co-treatment: vehicle)
1 | Cc1cc(NC(=O)Nc2ccc(N(C)C)cc2)c2cc(F)cc(F)c2n1 (compound 10 µM) | -2.07 | -0.1 | -2.06
2 | O=C(Nc1ccccc1)C12CC1C(=NO)c1ccccc1O2 (configuration not stated) (compound 10 µM) | -0.19 | -0.81 | 0.75
3 | Cc1cc(OCCCS(C)(=O)=O)cc(C)c1-c1cccc(COc2ccc3c(c2)OC[C@H]3CC(=O)O)c1 (compound 10 µM) | -1.06 | 0.1 | -0.32
4 | COC(c1ccccc1)(c1ccccc1)[C@H](Oc1nc(C)cc(C)n1)C(=O)O [Ambrisentan] (compound 10 µM) | 1.18 | 0.5 | -0.07
5 | CC(C)C[C@H](NC(=O)[C@@H](COC(C)(C)C)NC(=O)[C@H](Cc1ccc(O)cc1)NC(=O)[C@H](CO)NC(=O)[C@H](Cc1c[nH]c2ccccc12)NC(=O)[C@H](Cc1cnc[nH]1)NC(=O)[C@@H]1CCC(=O)N1)C(=O)N[C@@H](CCCNC(=N)N)C(=O)N1CCC[C@H]1C(=O)NNC(N)=O [Goserelin (acetate)] (compound 10 µM) | -1.26 | 0.37 | 0.21
6 | CCCCC(=O)N(Cc1ccc(-c2ccccc2-c2nnn[nH]2)cc1)[C@H](C(=O)O)C(C)C.CCOC(=O)[C@H](C)C[C@@H](Cc1ccc(-c2ccccc2)cc1)NC(=O)CCC(=O)O (compound 10 µM) | 0.23 | 0.37 | 0.21
7 | CN(C)CC1CCOC1(c1ccccc1)c1ccccc1 (configuration not stated) [AVex-73 hydrochloride] (compound 10 µM) | -0.82 | -1.17 | 0.2
8 | CCCCCCCCOc1ccccc1C(=O)Nc1ccc(C(=O)OCC[N+](C)(CC)CC)cc1 [Otilonium (bromide)] (compound 10 µM) | -1.43 | 2.8 | 0.94
9 | CC(CN(C)C)CN1c2ccccc2CCc2ccccc21 (configuration not stated) [Trimipramine (maleate)] (compound 10 µM) | -1.05 | -2.53 | -0.39
10 | c1ccc2c(CC3=NCCN3)cccc2c1 [Naphazoline (hydrochloride)] (compound 10 µM) | -0.78 | 0.03 | 0.05
11 | CN1CCCC(n2nc(Cc3ccc(Cl)cc3)c3ccccc3c2=O)CC1 (configuration not stated) [Azelastine (hydrochloride)] (compound 10 µM) | 0.6 | -0.25 | 0.16
12 | CN(C)C(=O)C(CCN1CCC(O)(c2ccc(Cl)cc2)CC1)(c1ccccc1)c1ccccc1 [Loperamide (hydrochloride)] (compound 10 µM) | -1.31 | -3.22 | -0.37
13 | CCCCN1CCC(CNC(=O)c2c3n(c4ccccc24)CCCO3)CC1 [Piboserod] (compound 10 µM) | -0.39 | -0.44 | 0.08
14 | OCc1cc(C(O)CNCCCCCCOCCCCc2ccccc2)ccc1O (configuration not stated) [Salmeterol (xinafoate)] (compound 10 µM) | 1.01 | -2.27 | 2.28
15 | COc1cc2c(cc1OC)CN(C(=O)[C@@H](NCc1ccncc1)C(C)(C)C)CC2 (compound 10 µM) | 0.85 | 0.87 | -0.05
16 | COc1ccc(NS(=O)(=O)c2sc3ccc(Cl)cc3c2C)cc1N1CCNCC1 (compound 10 µM) | 0.28 | -1 | 0.35
17 | CN1CCN(c2cc(-c3ccccc3)nc(N)n2)CC1 (compound 10 µM) | 0.39 | 0.06 | 1.14
18 | CCc1cc2c(cc1CC)CC(NC[C@H](O)c1ccc(O)c3[nH]c(=O)ccc13)C2 [Indacaterol (maleate)] (compound 10 µM) | -0.81 | -1.41 | 0.92
19 | COc1ccccc1Oc1c(NS(=O)(=O)c2ccc(C(C)(C)C)cc2)nc(-c2ncccn2)nc1OCCO [Bosentan (hydrate)] (compound 10 µM) | 0.28 | 0.22 | 0.34
20 | CC(CCc1ccccc1)NCC(O)c1ccc(O)c(C(N)=O)c1 (configuration not stated) [Labetalol (hydrochloride)] (compound 10 µM) | 0.84 | -0.16 | 0.83
21 | Cc1nc2ccc(NC(=O)Nc3ccnc4cccnc34)cc2o1 (compound 10 µM) | 0.6 | -1.8 | 0.79
22 | Cc1nccn1CC1CCc2c(c3ccccc3n2C)C1=O (configuration not stated) [Ondansetron (hydrochloride dihydrate)] (compound 10 µM) | 0.11 | -0.58 | 0.16
23 | CC1CCN(CC[C@H]2CCCN2S(=O)(=O)c2cccc(O)c2)CC1 (compound 10 µM) | 0.86 | 0.2 | 0.48
24 | Cc1ccc(N(CC2=NCCN2)c2cccc(O)c2)cc1 [Phentolamine (mesylate)] (compound 10 µM) | -0.17 | 1.1 | -0.58
